High-throughput results from PubChem.
Compounds with a hit are over-represented: about 11% of the library has one in this group of screens.
FLuc inh-1 – inhibitors of firefly (Photinus pyralis) luciferase; P08659; purified P. pyralis luciferase, luminescence, biochemical; Potency, µM (highest dose often 115 µM), actives largely listed as inhibitors; 2.5% of 76,000 active; also: % is scaled to controls: 0 for no effect and ±100 for the full control effect; nearly all actives have a fitted effect of over 65% in size
Target sequence (P08659 whole entry, looked up): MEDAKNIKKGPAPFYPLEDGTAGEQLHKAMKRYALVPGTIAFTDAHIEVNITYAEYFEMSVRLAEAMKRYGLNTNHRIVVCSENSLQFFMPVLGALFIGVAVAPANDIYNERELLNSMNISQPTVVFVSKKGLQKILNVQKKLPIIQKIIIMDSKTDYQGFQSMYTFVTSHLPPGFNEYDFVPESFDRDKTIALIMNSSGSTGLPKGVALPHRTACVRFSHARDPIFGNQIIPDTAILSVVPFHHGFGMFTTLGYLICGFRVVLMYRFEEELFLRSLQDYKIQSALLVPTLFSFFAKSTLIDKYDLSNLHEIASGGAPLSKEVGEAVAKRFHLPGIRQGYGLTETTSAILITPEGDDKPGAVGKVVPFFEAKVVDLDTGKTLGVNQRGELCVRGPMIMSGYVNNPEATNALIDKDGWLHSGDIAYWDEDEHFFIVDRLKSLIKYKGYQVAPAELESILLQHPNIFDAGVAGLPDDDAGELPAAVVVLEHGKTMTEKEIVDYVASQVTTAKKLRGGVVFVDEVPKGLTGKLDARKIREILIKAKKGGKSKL
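Luminescence read by CCD imager after adding enzyme (10nM final) to wells holding compound, titrated in qHTS. Substrates 10uM each D-luciferin and ATP; buffer 50mM Tris acetate pH 7.5, 10mM Mg acetate, Tween-20, BSA.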
HEK293 tox – kills HEK 293 cells | HEK 293 viability, ATP luminescence (CellTiter-Glo), 48-72 h | Potency, µM (top dose mostly 115 µM), for inactives: at the top dose activity change, negative = cytotoxicity, usual class: inhibitors | AID 1345083 | 6.6% of 94,000 active; also: % is scaled to controls: 0 for no effect and ±100 for the full control effect; nearly all actives have a fitted effect of over 60% in size
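HEK 293 cells at 250 cells/well were exposed to compounds by pintool transfer for 48 or 72 hr at 37 degree Celsius, 5% CO2. Viability was read as ATP-coupled luminescence with CellTiter-Glo after 10 min at room temperature.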
3T3 cytotox – NIH 3T3 cell cytotoxicity. NIH 3T3 viability, CellTiter-Glo ATP luminescence, 48-72 h. Potency, µM (highest dose often 96.7 µM), inactives show top-dose activity change, negative = cytotoxicity, most hits filed as inhibitors. 4.3% of 94,000 active; also: % is scaled to controls: 0 for no effect and ±100 for the full control effect; nearly all actives have a fitted effect of over 55% in size
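ATP-dependent luminescence (CellTiter-Glo) served as the viability signal for NIH 3T3 cells treated with compound for 48 or 72 hr at 37 °C.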
NPR1 antag – blocks ANP-stimulated signaling of human Npr1 receptor; P16066; HEK293 hNpr1 GloSensor cGMP, ANP-stimulated luminescence; Potency, µM (top dose mostly 46.3 µM), for inactives: at the highest dose activity change, negative = inhibition, actives largely listed as inhibitors; 1.6% of 76,000 active; AID 1347048; calls by dose curve; also: % is scaled to controls: 0 for no effect and ±100 for the full control effect; nearly all actives have a fitted effect of over 60% in size
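Compound pre-incubated 30 min at room temperature on GloSensor-loaded HEK293 cells stably carrying hNpr1 and the pGS-40F cGMP biosensor. Stimulation uses hNppA at 0.1 nM final; luminescence is taken at baseline and 20 min post-agonist.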
FLuc SDR no ATP – binders stabilizing firefly luciferase, without ATP | shares compounds with FLuc inh-1 | 7.8% of 1,300 active | Potency, µM (doses to about 32.7 µM), for the others: at the top dose activation (signal gain), usual class: activators | Purified FLuc-C-HiBiT, Nano-Glo HiBiT luminescence, no ATP; also: nearly all actives have a fitted effect of over 55% in size
FLuc SDR ATP – firefly luciferase binding stabilization, ATP added; purified FLuc-C-HiBiT + ATP, HiBiT complementation luminescence; Potency, µM (top dose mostly 32.7 µM), inactives show top-dose activation (gain of signal), actives largely listed as activators; 8.7% of 1,300 active; shares compounds with FLuc inh-1;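 also: signal reports ligand binding via conformational change of the enzyme rather than luciferase catalysis; % of control where 0% means no effect; nearly all actives have a fitted effect of over 55% in size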
FLuc inh-2 – inhibitors of firefly luciferase enzymatic activity. shares compounds with FLuc inh-1. purified FLuc-C-HiBiT enzyme, luciferin luminescence. Potency, µM (titrated, usually from 32.7 µM), inactives show at the top dose activity change, negative = inhibition, most hits filed as inhibitors. 42% of 1,300 active. AID 1963320; also: % is scaled to controls: 0 for no effect and ±100 for the full control effect; nearly all actives have a fitted effect of over 70% in size
An asterisk follows results filed as active; i = inactive; ? = inconclusive; · = not tested or not shown; [ ] = dose if it differs, or a comment. Unless noted, calls follow the shape of the dose curve; as a rule, active = well fitted curve in the direction sought with a large enough effect; inconclusive = small, poorly fitted or top-dose-only effect, or another doubt; inactive = no such curve, though single readings can be large; an effect the other way counts as inactive or inconclusive. Potency is read from the fitted curve at half-maximal effect.

SMILES	FLuc inh-1	HEK293 tox	3T3 cytotox	NPR1 antag	FLuc SDR no ATP	FLuc SDR ATP	FLuc inh-2
CC(=O)NCCC(=O)N1Cc2ccccc2CC2(CCCN2CC2CCNC2)C1 (centres undefined)	·	-8%	-28%	·	·	·	·
COC(=O)CNC(=O)C1CCN(Cc2ccccc2-c2ccc(C)c(Cl)c2)CC1	·	-22%	?	·	·	·	·
Cc1cnc(C2CCC2)n1C1CCN(C(=O)C2(c3ccccc3)CC2)CC1	i	-21%	-16%	-3%	·	·	·
O=C(NCc1ccc(F)c(F)c1)c1ccc2nnc(-c3ccoc3)n2c1	·	-13%	?	·	·	·	·
COc1cccc(CNC(=O)c2ccc3nnc(-c4c(C)cccc4C)n3c2)c1	·	-7%	-23%	·	·	·	·
CCc1cccc(NC(=O)Nc2cccc(-c3ccc(N4CCOCC4)nn3)c2)c1	2µM*	40µM*	?	?	?	18%	6.2µM*
CN1c2cc(C(=O)NCc3ccc(Cl)cc3)ccc2C(=O)N2CCCCCC21 (centres undefined)	i	?	?	-1%	·	·	·
CC(C)OCCCNc1ncnc2c1CN(C1CCCC1)C(=O)CN2C	·	-17%	-27%	·	·	·	·
O=C1CCN(C2CCN(Cc3ccccc3)CC2)CCCC(C(=O)NCc2ccccc2)CCN1 (centres undefined)	i	-12%	-13%	6%	·	·	·
O=C(Nc1ccccc1)c1nc2c(o1)CCN(Cc1ccc(F)cc1)CC2	8.9µM*	?	?	18µM*	20%[49.3 µM]	17%[49.3 µM]	?
N#Cc1c(-n2ncnc2-c2cccc(Cl)c2)sc2c1CCCCC2	·	·	·	·	29%	?	2µM*
CCN1CCN(C(=O)CC2CCCN(c3cnn(CC)c(=O)c3)C2)CC1 (centres undefined)	i	9%	i	9%	·	·	·
CCc1cccc(NC(=O)C2CCN(C(=O)c3ncn4c3COC(c3ccccc3)C4)CC2)c1 (centres undefined)	3.5µM*	-14%	-3%	?	13%	1.2µM*	1.8µM*
Cc1ccc(NC(=O)c2ccc3snnc3c2)cc1C	·	·	·	·	18%	?	?
N#Cc1c(-n2ncnc2-c2ccccc2Cl)sc2c1CCCCC2	·	·	·	·	30%	?	2.2µM*
Cc1ccc2nc([C@H]3CCN(C(C)C)C3)[nH]c2c1	7.9µM*	?	-25%[174 µM]	28µM*	17%[65.7 µM]	16%[65.7 µM]	?
O=C(c1cccc(F)c1)N1CCCC1c1nc(C2CCOCC2)no1 (centres undefined)	i	0%	1%	2%	·	·	·
CC(=O)N1CCCN(c2ccc3nnc(C)n3n2)CC1	·	1%[172 µM]	-30%[138 µM]	·	·	·	·
Cc1nc2c(c(-c3ccc(O)cc3)n1)CN(Cc1ccc(OC(F)(F)F)cc1)CC2	i	?	?	-22%	·	·	·
CN(Cc1cnn(C)c1)C(=O)c1csc2nc(-c3ccc(C(F)(F)F)cc3)cn12	4.5µM*	?	?	?	?	?	4.4µM*
O=C(NCc1ccccc1Cl)c1ccc(CN2C(=O)NC3(CCOCC3)C2=O)cc1	i	-22%	-19%	-23%	·	·	·
COCCOC1CCN(C(=O)c2cccc(OC)c2)C1 (centres undefined)	·	-2%	-14%	·	·	·	·
Cc1ccc(-n2ncc3c(N4CCCCCC4)ncnc32)cc1	·	·	·	·	1.8µM*	0.88µM*	0.2µM*
CCCOc1cc(C)c2c(c1C)C[C@H](C(C)C(=O)N1CCN(CC(=O)O)CC1)CC2 (some centres undefined)	i	?	?	3%[70.6 µM]	·	·	·
O=C(c1ccccc1OCC1CCCN(CC2=Cc3ccccc3OC2)C1)N1CCCCC1 (centres undefined)	i	?	?	-17%	·	·	·
SMILES	FLuc inh-1	HEK293 tox	3T3 cytotox	NPR1 antag	FLuc SDR no ATP	FLuc SDR ATP	FLuc inh-2
CCOc1cccc(CNC(=O)C2CCN(C(=O)c3ncn4c3COC(c3ccccc3)C4)CC2)c1 (centres undefined)	14µM*	13%	-2%	-12%	16%	?	?
O=C(NCC1CC1)c1ccc2nc(-c3ccncc3)oc2c1	·	2%	-8%	·	·	·	·
Cc1ccc(-n2nc(C)c([C@@H]3C=C[C@@H](NC(=O)NC(C)C)C3)c2C)cc1Cl	3.5µM*	?	63µM*	16µM*	30%[49.3 µM]	?	14µM*
O=C(c1ccccc1F)N1CCC(C(=O)N2CCC(N3Cc4ccccc4C3=O)CC2)CC1	·	?	-14%	·	·	·	·
COc1ccc(CCNC(=O)C2CCCN(c3nc4c(C)cc(C)cc4s3)C2)cc1OC (centres undefined)	·	·	·	·	17%	20%	?
O=C(Nc1ccccc1C(=O)O)c1cccc(S(=O)(=O)N2CCCC2)c1	·	·	·	·	17%	13%	?
COc1ccc2cc(C3CN(C(=O)c4cccc(CO)n4)CCO3)ccc2c1 (centres undefined)	3.5µM*	?	-32%	?	23%	?	?
CCc1ccc2oc(-c3ccc(NC(=O)c4ccc(OC)c(Br)c4)cc3)nc2c1	·	·	·	·	12%	8%	-12%
O=C(Nc1ccc(F)c(F)c1)C1CCN(C(=O)c2ncn3c2COC(c2ccc(F)cc2)C3)CC1 (centres undefined)	14µM*	?	-9%	-14%	12%	?	?
O=C(NC1CCN(CCn2nc3n(c2=O)CCCC3)C1)c1ccc(Cl)cc1 (centres undefined)	·	-9%	-13%	·	·	·	·
Cc1ccc(C2=NC3(CCN(C(=O)c4cccc(N(C)C)c4)CC3)ON2)cc1	14µM*	-24%	-24%	-17%	21%	?	?
CCc1cccc(C)c1NC(=O)Cn1c(N(C)Cc2ccccc2)nc(C)cc1=O	i	?	?	-17%	·	·	·
CNC(=O)c1cc(C)nc2onc(C3CCCN(C(=O)c4ccccc4OC)C3)c12 (centres undefined)	·	-1%	-19%	·	·	·	·
COc1cc(-c2nc3ccccc3s2)ccc1O	·	·	·	·	24%	17%	11µM*
COc1ccc(-c2nc3ccccc3s2)cc1NC(=O)c1cccc(F)c1	·	·	·	·	9%	8%	-12%
